Several values for one entry are separate records, joined by “and”; a condition that tells them apart may be missing. Equal entries are not always repeated. Results filed as inconclusive are left out. Entries that show only a call come without a potency. Activity calls are given as the source filed them. The call rests on the fitted dose curve; in most records, active means well fitted cell-killing curve with a large enough effect in the repeat runs; inconclusive means weak or mixed curves, or effect the other way; inactive means flat fitted curve, though single readings scatter.
Test: qHTS assay to identify small molecule antagonists of the androgen receptor (AR) signaling pathway using the MDA cell line in the presence of 0.5 nM R1881 - cell viability counter screen (AID 1259242); further: nearly all actives have a fitted effect of over 45% in size
Conditions: MDA-kb2 viability, CellTiter-Fluor protease fluorescence, 16 h; series mostly up to 92.4 µM
Description: U.S. Tox21 Program National Center for Advancing Translational Sciences [NCATS] NIH Chemical Genomics Center [NCGC] U.S. Environmental Protection Agency [EPA] National Institutes of Environmental Health Sciences [NIEHS] National Toxicology Program [NTP] U.S. Food and Drug Administration [FDA] Tox21 Assay Overview: Androgen receptor (AR) is an important member of the nuclear receptor family. Its signaling plays a critical role in AR-dependent prostate cancer and other androgen related diseases. Considerable attention has been given in the past decades to develop methods to study and screen for the environmental chemicals that have the potential to interfere with metabolic homeostasis, reproduction, developmental and behavioral functions. Therefore AR binding assay for screening androgen antagonists can be used to identify potential endocrine disruptors. MDA-kb2 cells (from ATCC, deposited by Wilson et al.) were used to screen for AR inhibitors against Tox21 compound libraries. These cells are human breast carcinoma cells that were stably transfected with a luciferase reporter gene under control of the MMTV promoter that contains response elements for both androgen receptor (AR) and glucocorticoid receptor (GR). The current screening for identification of AR inhibitors against Tox21 libraries used lower concentration of (0.5 nM) R1881 as a stimulator. The cytotoxicity of the Tox21 compound libraries against MDA-kb2 cell line was tested by measuring live-cell protease activity using CellTiter-Fluor assay in the same wells.
Tox21 Assay Protocol Summary: MDA-kb2 cells (cells cultured without CO2) were dispensed at 3,000 cells/well in 4 uL of culture medium into white wall/solid-bottom 1536-well plates (Corning Life Sciences, Corning, NY) using a Multidrop Combi (ThermoFisher Scientific, Waltham, MA) dispenser. After the assay plates were incubated at a 37C and 0% CO2 for 5 hr, 23 nL of compounds dissolved in DMSO, positive controls or DMSO only was transferred to the assay plate by a Pintool station (Kalypsys, San Diego, CA). The transfer of compounds was followed by the addition of 1 uL of 0.5 nM (final concentration) agonist (R1881)/culture medium using a Flying Reagent Dispenser (FRD, Aurora Discovery, San Diego, CA). The plates were incubated at 37C and 0% CO2 for 16 hr. For cytotoxicity assay, 1 uL of CellTiter-Fluor reagent (Promega Corporation, Madison, WI) was added to each well using the FRD and after 30 min incubation at 37C and 0% CO2, The fluorescence intensity was measured using ViewLux plate reader (PerkinElmer, Shelton, CT).
Potency means the concentration at half of the fitted maximal effect.

Structure (SMILES)	Potency
Cc1nc(N(C)C)nc(OC(=O)N(C)C)c1C	inactive
O=C(O)C(F)(F)C(F)(F)C(F)(F)C(F)(F)C(F)(F)F	inactive
O=C(O)COc1cc(Cl)c(Cl)cc1Cl	inactive
CON(C)C(=O)Nc1ccc(Cl)cc1	inactive
CCCC1CCCCN1 (stereo not given)	inactive
CCOc1cccc(C2(N3CCN(c4ccccc4)CC3)CCC(C)CC2)c1 (stereo not given)	inactive
CCC[N+](CCC)(CCC)CCC	inactive
OC[P+](CO)(CO)CO	inactive
CC(C)c1ccc(OP(=O)(Oc2ccc(C(C)C)cc2)Oc2ccc(C(C)C)cc2)cc1	inactive
c1ccc2c(c1)sc1ccccc12	inactive
CCOP(=O)(O)C(N)=O	inactive
CCCCC(CC)CO[N+](=O)[O-] (stereo not given)	inactive
OCCSSCCO	inactive
OCC1CO1 (stereo not given)	inactive
O=C([O-])c1ccccn1.O=C([O-])c1ccccn1.O=C([O-])c1ccccn1.[Cr+3]	inactive
Cc1ccccc1	inactive
CC1(C)[C@H](C(=O)O[C@H](C#N)c2cccc(Oc3ccccc3)c2)[C@@H]1C=C(Br)Br	inactive
NP(N)(=O)NC(=O)c1ccc(F)cc1	inactive
CCCN(CCOc1c(Cl)cc(Cl)cc1Cl)C(=O)n1ccnc1	inactive
COC(=O)C1(O)c2ccccc2-c2ccccc21	inactive

Structure (SMILES)	Potency
Clc1ccccc1	inactive
C1CCNCC1	inactive
NC(=O)CF	inactive
Nc1cc(Cl)cc(C(=O)O)c1Cl	inactive
N#CC(C#N)=Cc1ccc(O)c(O)c1	inactive
O=[N+]([O-])c1cc(Cl)c(Cl)cc1Cl	inactive
CC(Cl)C(=O)O (stereo not given)	inactive
Cc1cnc(C2=NC(C)(C(C)C)C(=O)N2)c(C(=O)O)c1 (stereo not given)	inactive
SCc1ccccc1	inactive
O=C=NC1CCCCC1	inactive
O=C(O)C(F)(F)C(F)(F)C(F)(F)C(F)(F)C(F)(F)C(F)(F)C(F)(F)C(F)(F)F	inactive
C=CC(C)(CCC=C(C)C)OC(=O)c1ccccc1N (stereo not given)	inactive
C=CCc1ccccc1O	inactive
ClCc1ccccc1Cl	inactive
COC1=CC(=O)O[C@@H](/C=C/c2ccc3c(c2)OCO3)C1	inactive
O=[N+]([O-])O[C@H]1CO[C@H]2[C@@H]1OC[C@H]2O[N+](=O)[O-]	inactive
C[CH2][Hg][S]c1ccccc1C(=O)O	17.2 µM (active) and 11.9 µM (active)
CCCBr	inactive
CCC1CCC(=O)O1 (stereo not given)	inactive
C[Si](Cn1cncn1)(c1ccc(F)cc1)c1ccc(F)cc1	inactive
